Assay outcomes as filed in PubChem BioAssay.
rTrxR1 inhibitor – rat TrxR1 inhibition; O89049; 390,000 tested, 1% active; recombinant rTrxR1, NADPH fluorescence consumption, selenite substrate; Potency, µM (series often up to 114 µM), without a hit: at the highest dose activity change, negative = inhibition, usual class: inhibitors; note: nearly all actives have a fitted effect of over 65% in size
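Rat TrxR1 (90 nM in the dispensed reagent) was pre-reduced with 400 uM NADPH for 5 min at room temperature, then incubated with compound for 15 min. After 400 uM selenite was added, NADPH fluorescence (Ex 340/Em 450 nm) was followed for 8 min.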
KAT2A inh – inhibitors of human GCN5L2 histone acetyltransferase. GCN5L2 HAT assay, ThioGlo1 CoA-SH fluorescence. Potency, µM (top dose mostly 58.9 µM), without a hit: top-dose activity change, negative = inhibition, actives largely listed as inhibitors. 390,000 tested, 0.21% active
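Compounds, pin-transferred from DMSO stocks, meet 20nM GCN5L2 for 15 min before the reaction begins with H3(1-25) peptide (75uM) and acetyl-CoA (70uM). Thiol-reactive ThioGlo1 reports CoA release over 20 min at room temperature.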
VDR inh – inhibitors of human vitamin D receptor; 400,000 tested, 0.93% active; P11473; VDR-SRC2-3 peptide fluorescence polarization, 2 h; Potency, µM, without a hit: max response, negative = inhibition, usual class: inhibitors
Target sequence (P11473 whole entry, looked up): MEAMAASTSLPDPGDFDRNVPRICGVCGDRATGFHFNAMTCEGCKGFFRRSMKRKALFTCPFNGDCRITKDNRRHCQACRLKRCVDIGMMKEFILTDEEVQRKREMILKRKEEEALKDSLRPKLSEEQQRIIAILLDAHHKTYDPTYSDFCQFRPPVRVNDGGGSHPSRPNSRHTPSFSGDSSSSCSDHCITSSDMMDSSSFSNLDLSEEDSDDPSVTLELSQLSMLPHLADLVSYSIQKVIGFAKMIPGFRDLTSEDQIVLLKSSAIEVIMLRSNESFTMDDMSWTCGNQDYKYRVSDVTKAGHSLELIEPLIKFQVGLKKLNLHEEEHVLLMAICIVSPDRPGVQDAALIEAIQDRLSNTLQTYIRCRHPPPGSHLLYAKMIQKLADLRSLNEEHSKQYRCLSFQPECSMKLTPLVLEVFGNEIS
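Fluorescence polarization assay measuring small-molecule disruption of VDR binding to the coregulator peptide SRC2-3. Compounds were pin-transferred (23 nl) into the reagent mix and incubated 2 h at room temperature before reading.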
TrxR1 substrate – is turned over as a substrate by rat TrxR1; purified TrxR1 substrate turnover, NADPH consumption readout; Potency, µM (series often up to 114 µM), without a hit: top-dose activity change, negative = substrate turnover; 390,000 tested, 0.01% active; AID 588456; note: nearly all actives have a fitted effect of over 50% in size
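Rat TrxR1, dispensed at 90 nM, was prereduced with 400 uM NADPH (final) for 5 min at ~22 deg C, then incubated with compound 15 min before 400 uM selenite. A first-read NADPH fluorescence drop versus no-compound background flagged substrates.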
The depositor's hits bear a star; ? = inconclusive; / = not tested or not shown; ! = a repeat was not active; [ ] = remark or other dose. An excerpt weighted towards active compounds, which were near 1.8% of everything screened. Calls come from the whole dose curve; as a rule, active = well fitted curve in the direction sought with a large enough effect; inconclusive = small, poorly fitted or top-dose-only effect, or another doubt; inactive = no such curve, though single readings can be large; an effect the other way counts as inactive or inconclusive. % is set by controls: 0 for no effect and ±100 for the full control effect; potency is the fitted concentration of half-maximal effect.

SMILES | rTrxR1 inhibitor | KAT2A inh | VDR inh | TrxR1 substrate
O=C(Nc1nc(-c2ccccc2Cl)cs1)c1cccnc1 | 15% | -14% | 18% | 6%
O=C(/C=C/c1ccco1)NC(=S)Nc1cccc(C(=O)O)c1 | 40µM* | -1% | -27% | -2%
Cc1nc([N+](=O)[O-])cn1CC(O)c1ccc2c(c1)OCCCO2 (configuration not stated) | -3% | / | / | -1%
COc1ccccc1-c1cncnc1Nc1ccccc1 | / | ? | 28µM* | /
CCc1nnc(NC(=O)c2nc(Cl)ccc2Cl)s1 | 39% | -3% | -8% | 10%
CCCCN1C(=O)C(NC(C)=O)c2ccccc21 (configuration not stated) | 0%[57.1 µM] | 11% | 6% | 5%[57.1 µM]
CC(C)(C)n1ncc2c(=O)n(Cc3cccc(F)c3)cnc21 | 8% | / | / | -2%
O=C1CC(N2CCN(c3ccccn3)CC2)C(=O)N1CC(c1ccccc1)c1ccccc1 (configuration not stated) | 25µM* | -20% | 7% | -6%
Cc1ccc(S(=O)(=O)CC(CN2CCOCC2)N2CCOCC2)cc1 (configuration not stated) | 6%[57.1 µM] | 2% | -6% | 8%[57.1 µM]
O=C(O)COc1ccc2ccccc2c1 | / | -3% | 4% | /
CC(=O)NNC(=S)NC(=O)c1cccc([N+](=O)[O-])c1 | 50µM* | ? | ? | 5%
C(=C\c1ccnc2ccccc12)/c1ccc(N(Cc2ccccc2)Cc2ccccc2)cc1 | -2% | / | / | -5%
O=c1c(C(c2ccc(F)cc2)c2c(O)nc3n(c2=O)CCS3)c(O)nc2n1CCS2 | 13µM* | -2% | ? | 6%[57.1 µM]
CCOC(=O)c1c(C)n(CC)c2ccc(OC(=O)c3ccc([N+](=O)[O-])cc3)cc12 | 30% | 12% | -25% | 6%
CCc1cccc(N2C(=O)N(CC(=O)NCc3cccc(OC)c3OC)c3ccccc3S2(=O)=O)c1 | 13%[57.1 µM] | 5% | 8% | -4%[57.1 µM]
O=C1Nc2ccccc2C1=Nc1ccc(Br)cc1 | 28% | -9% | 22µM* | -1%
CCOc1cccc(N(C(=O)c2ccco2)C(C(=O)NC2CCCC2)c2cccnc2)c1 (configuration not stated) | 10% | -16% | 1% | 2%
Cc1c2ccccc2cc[n+]1CCCS(=O)(=O)[O-] | 5% | 3% | -8% | 13%
CCOC(=O)c1c(NC(=O)C(C)Oc2ccc(Cl)c(C)c2)sc2c1CCCC2 (configuration not stated) | 6% | -3% | 79µM* | 5%
CCN(Cc1ccncc1)Cc1c(O)ccc2ccccc12 | 5µM* | -6% | -26% | 12%[57.1 µM]
Cc1nn(-c2ccccc2)c(OC(=O)C(C)C)c1Sc1ccc(Cl)cc1 | 53% | 3% | 89µM* | -3%
COc1ccc2[nH]c(CCc3nc4c(OC)c(OC)ccc4[nH]3)nc2c1OC | -106% | / | / | 853%
Cc1ccc(Sc2cc(NCCCO)c([N+](=O)[O-])c3nonc23)cc1 | 13µM* | 8% | ? | 5%
Cc1cc(C(=O)COC(=O)c2ccccc2Br)c(C)n1CC1CCCO1 (configuration not stated) | 22% | -18% | 23% | 0%
Cc1oc(-c2ccc(Cl)cc2)nc1CS(=O)CC(=O)NCc1ccccn1 (configuration not stated) | 18µM* | 0% | -1% | -3%
SMILES | rTrxR1 inhibitor | KAT2A inh | VDR inh | TrxR1 substrate
CCC(CO)Oc1cc(NCc2ccccc2)c2ncn(C(C)C)c2c1 (configuration not stated) | -52% | -10% | ? | -7%[57.1 µM]
C=CCn1c(=O)/c(=C/c2ccc(C)o2)s/c1=C(/C#N)C(=O)c1ccccc1 | -10%[57.1 µM] | -23% | 58% | -1%[57.1 µM]
O=S(=O)(CC(CN1CCCC1)N1CCCC1)c1ccc2ccccc2c1 (configuration not stated) | 8.9µM* | 0% | -20% | 7%
COC(=O)N1C(=O)[C@](c2ccsc2)(C(C)C)N1C(=O)OC | 25µM* | 3% | -12% | 5%
COC(=O)c1ccc(NC(=O)CSc2ccccc2)cc1 | -16% | 2% | 50µM* | -6%
O=C1OCCN1C(=O)[C@H]1[C@H](c2ccccc2)C(c2cccc(Cl)c2)=NN1c1ccc(Br)cc1 | 160% | 22µM* | -15% | 147%
CCS(=O)(=O)C1=NSC2=NC(=O)/C(=C\c3ccc(OS(=O)(=O)c4ccccc4)c(OC)c3)C(=N)N21 | -25% | -29% | 50µM* | -13%
O=C(CSc1ccc(-c2ccco2)nn1)Nc1ccc(F)cc1 | 32µM* | -15% | ? | 8%
CCN(Cc1cccc(S(=O)(=O)O)c1)c1ccc(C(=C2C=CC(=[N+](CC)Cc3cccc(S(=O)(=O)O)c3)C=C2)c2ccc(O)cc2S(=O)(=O)O)cc1 | 37%[0.0914 µM] | / | / | -18%
CNCC(O)COc1ccccc1 (configuration not stated) | 71µM* | 1% | 2% | -4%
Cc1cccc(-c2nnc(SCC(=O)NC3CCCCC3)o2)c1 | 9% | -15% | -15% | -1%
CC(=O)N1CCC2(CC1)C(C#N)=C(N)OC1=C2C(=O)CC(C)(C)C1 | -5% | 1% | 6% | 1%
CCn1c(N)c(C(=O)NCC2CCCO2)sc1=S (configuration not stated) | -26% | -29% | 35µM* | -10%
CCOC(=O)/C=C/C(=O)OCC(=O)N1CCN(C(=O)c2ccco2)CC1 | 50µM* | -2% | -19% | -7%
O=C(CN1C(=O)c2cccc3cccc1c23)Nc1ccc2c(c1)OCO2 | 20% | 3.5µM* | 1% | 20%
Cc1ccc2nc(CS)[nH]c2c1 | 8% | / | / | 4%[0.0914 µM]
Cc1ccc(NC(=O)c2c(NC(=O)c3ccc(F)cc3)sc3c2CCCC3)cc1C | -9% | -13% | 79µM* | 1%
O=C(NCc1ccc(Cl)cc1)c1cccc(NC2=NC3CS(=O)(=O)CC3S2)c1 (configuration not stated) | -4%[57.1 µM] | 28µM* | -2% | -3%[57.1 µM]
COC1=CC(=O)c2c(ccc3ncnc(N)c23)C1=O | ? | / | ? | 79µM*
COc1ccc(C(C)=O)cc1COC(=O)CCNS(=O)(=O)c1ccc(C(C)=O)cc1 | 40µM* | -23% | 3% | -9%
COc1cccc(/C=C/c2cnc3ccccc3n2)c1OC | 2% | / | / | -4%
O=C1NC(=O)c2c1c(-c1ccccc1)cc1[nH]c3ccc(O)cc3c21 | / | 4% | -3% | /
Cc1nc([N+](=O)[O-])c(SCC(O)CCl)n1Cc1ccc(Cl)cc1 (configuration not stated) | 14%[57.1 µM] | -4% | 14% | 3%[57.1 µM]
Nc1nc(=S)[nH]c2n[nH]nc12 | -10% | / | / | -3%
COc1ccc(Cl)cc1NC(=O)c1c(NCc2ccc(C)o2)sc2c1CCCCC2 | ? | -7% | -1% | 9%[57.1 µM]
